According to ChEMBL document CHEMBL1157539, “Thousands of chemical starting points for antimalarial lead identification” (Nature, 2010):

system: Plasmodium falciparum; assay: GSK_TCMDC: Inhibition of Plasmodium falciparum 3D7 in whole red blood cells, using parasite LDH activity as an index of growth. Test compounds present at 2uM; format: functional

| Compound | Inhibition [%] |
| --- | --- |
| CCc1cn2c3c(cc(C(=O)N[C@@H](Cc4ccccc4)[C@H](O)CNC4CCC4)cc13)N(C)S(=O)(=O)CC2 | 98 |
| CC(=O)C=C1CC(=O)N(C[C@@H](O)[C@H]2O[C@@H]3OC(C)(C)O[C@@H]3[C@H]2O)c2ccccc2N1 | 90 |
| CCOc1cc2ncnc(Nc3cc(Cl)c(Cl)c(Cl)c3)c2cc1OCC.Cl | 100 |
| Cc1ccc(C(C#N)c2ccc3c(C(F)(F)F)cc(C(F)(F)F)nc3n2)cc1 (stereo not given) | 96 |
| CCOc1cc(C(=O)NCc2cc(Cl)cc(Cl)c2)ccc1-c1nc2cc(Cl)ccc2[nH]1 | 100 |
| Nc1cc(/C=C/c2ccc([N+](=O)[O-])o2)nc2ccccc12 | 93 |
| Cc1cc(N2CCCC2)nc(Nc2ccc(NC(=O)C(C)C)cc2)n1 | 97 |
| O=C(Nc1cccc(C(F)(F)F)c1)c1cccc(S(=O)(=O)NCC2CCN(CC3CCCCC3)CC2)c1.O=C(O)C(F)(F)F | 97 |
| COc1ccc(NC(=O)Nc2ccc(Nc3nc(C)cc(N(C)C)n3)cc2)cc1 | 100 |
| NC(=O)c1ccccc1OCC(=O)Nc1cccc(-c2ccc(-c3nc4cc(C(F)(F)F)ccc4[nH]3)cc2)c1 | 92 |
| COc1cc(NC(=O)Nc2ccc([N+](=O)[O-])cc2OC)c(OC)cc1Cl | 87 |
| c1cncc(NCc2ccc(-c3cc4ccncc4cc3OC3CCNCC3)s2)c1 | 100 |
| OC(COc1ccccc1-c1nc2ccccc2o1)CN1CCCN(CCc2ccccc2)CC1 (stereo not given) | 97 |
| COc1cccc(C(=O)NC(c2ccc(Cl)cc2Cl)c2cc(Cl)c3cccnc3c2O)c1 (stereo not given) | 100 |
| COc1ccc(NC(=O)c2ccc(-c3cc(NC(=O)c4ccnc(N5CCCC5)c4)ccc3C)s2)cc1N1CCN(C)CC1.O=C(O)C(F)(F)F | 100 |
| COc1ccc(C=C2SC(=O)N=C2Nc2ccccc2)c(OC)c1 | 91 |
| CC(=O)N(C)c1cccc(C(=O)Nc2cccc(-c3cccc(-c4nc5cccc(C)c5[nH]4)c3)c2)c1 | 89 |
| COc1cc(C=CC(=O)N2CCC(CCN3CCC(c4c[nH]c5ccccc45)CC3)CC2)cc(OC)c1 | 92 |
| NC1CCCN(Cc2cccc(-c3ccc(-c4nc5ccccc5[nH]4)cc3)c2)C1.O=C(O)C(F)(F)F (stereo not given) | 100 |
| CCCCCCOc1ccc(C(=O)NCCC2CCN(CCCCCNC(=O)C=Cc3ccc(Cl)c(Cl)c3)CC2)cc1 | 99 |

| Compound | Inhibition [%] |
| --- | --- |
| COC(=O)c1ccc(-c2ccc(C(=O)NCC3CCN(c4nc(N)c5cc(OC)c(OC)cc5n4)CC3)cc2)cc1 | 98 |
| Cc1ccc2c(OCCN3CCC(Cc4cc5c(cc4F)OCC(=O)N5)CC3)cc(F)cc2n1.Cl | 100 |
| CCSc1nnc(C2CCCN(CC(=O)Nc3cc(C(F)(F)F)ccc3Cl)C2)n1CC (stereo not given) | 99 |
| O=C(NCC1CCN(CC2CCCCC2)C1)c1cc(-c2cccc(C(F)(F)F)c2)cs1.O=C(O)C(F)(F)F (stereo not given) | 96 |
| CCCCCC(C)(C)NC[C@@H](O)[C@H](Cc1ccccc1)NC(=O)c1cc(NCC)cc(N2CCCC2=O)c1.O=CO | 99 |
| Cn1nccc1C(=O)NCCNCc1ccc(-c2cccc(-c3nc4cc(F)ccc4[nH]3)c2)cc1.O=C(O)C(F)(F)F | 100 |
| CN1C(C)(C)CC(NC(=O)c2ccc(-c3nc4cc(Cl)c(Cl)cc4[nH]3)cc2)CC1(C)C | 98 |
| CCc1cc(OC)c(C(=O)NC2CCN(C[C@H](O)c3ccnc4ccc(OC)cc34)CC2)cc1Br | 98 |
| NC(=O)c1cccc(CN2Cc3ccccc3OC3(CCN(Cc4c[nH]c5cnccc45)CC3)C2)c1.O=C(O)C(F)(F)F | 94 |
| CCN1CCCC1CN(Cc1ccc(-c2ccc(C(F)(F)F)cc2)cc1)C(=O)Cn1c(CCc2cccc(F)c2F)nc(=O)c2ccccc21.O=C(O)C(O)C(O)C(=O)O (stereo not given) | 94 |
| CC(C)(C)C1CCc2onc(C(=O)Nc3cc(Cl)ccc3O)c2C1 (stereo not given) | 98 |
| Cl.O=c1nc(NCCCNCc2cc3c(Cl)cc(Cl)cc3[nH]2)[nH]c2ccccc12 | 91 |
| CC(=NNC(=N)N)c1ccc2c(ccc3ccccc32)c1.Cl | 100 |
| Cc1ccc(Nc2nc(N)c3ccccc3n2)cc1.Cl | 94 |
| Cc1cc(NCCC(=O)Nc2ccccc2)nc(NCCc2cccs2)n1.O=C(O)C(F)(F)F | 99 |
| COc1ccc(C(=C(C)CC(C)C(=O)O)c2ccccc2)cc1 (stereo not given) | 95 |
| O=[N+]([O-])c1cccc(/C=N/Nc2ccnc3cc(F)ccc23)c1 | 100 |
| Cc1ccc(CN2CCCN(Cc3cccc(NC(=O)c4ccc(Cl)c(Cl)c4)c3)CC2)cc1.O=C(O)C(F)(F)F | 96 |
| Cc1ccc2c(=O)c3cc(C)ccc3[nH]c2c1 | 96 |
| Cc1cc(NC(=O)NCCN2CCC(NS(=O)(=O)c3ccccc3Cl)C2)c2ccccc2n1 (stereo not given) | 97 |
